Results from PubChem BioAssay.
“And” between values parts separate entries of the source, which are not always exact repeats. Equal values may be shown once. This is one part of the list. Inconclusive results are not listed. The source made the active and inactive calls.

Tests used:
[1] = inhibitors of TNFa-induced NFkB p65 translocation, primary screen, imaging, HUVEC, MLSMR starter and 10KST1 sets (AID 438;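 active = inhibition above 20% together with a positive visual image hit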;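 note: compound added about 3h40 before a 20 min TNFalpha stimulation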;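 for inhibition: signal is the nuclear over cytoplasmic p65 intensity ratio per well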); details: HUVEC TNFa-induced p65 nuclear translocation; cell count: measured here: nuclei count (cytotoxicity indicator), at 2.08 µM; inhibition: at 2 µM, stronger effect = higher value, 0% TNFa-plus-vehicle, 100% no-TNFa wells
[2] = inhibitors of mutant huntingtin aggregation, primary screen, imaging, exon1htt(103Q)mCFP cells, high-content imaging (AID 483;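 active = visual image review flags a hit and inhibition of aggregation exceeds 20%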;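 note: compound exposure lasted 3 days before fixation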;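 for nuclei count: percent of the per-plate median nuclei count of sample wells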); details: exon1htt(103Q)mCFP cell line, aggregate imaging, at 2 µM; inhibition of aggregation: stronger effect = higher value; nuclei count: measured here: cell count, toxicity
[3] = inhibitors of E-selectin induction by TNFa, primary screen, imaging, HUVEC, immunofluorescence, MLSMR starter and 10KST1 sets (AID 487;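 active = visually confirmed hit in the image check and inhibition above 20%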;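 for inhibition: signal is fraction of cell area covered by stained E-selectin grains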;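 for nuclei count: 100% = median nuclei count of all wells on the same plate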); details: HUVEC TNFalpha-induced E-selectin immunofluorescence imaging, at 2 µM; inhibition: stronger effect = higher value; nuclei count: measured here: cell number, toxicity
[4] = DUSP6 inhibitors restoring Erk phosphorylation by chemical complementation, primary imaging in DUSP6-transfected HeLa (AID 609;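 active = compounds giving at least 50% inhibition in the cell-based MKP-3 phosphatase rescue imaging test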;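 for inhibition: phospho-Erk level distribution per well compared with pooled transfected vehicle control wells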); details: HeLa MKP-3 transfected, phospho-Erk imaging KS statistic, at 10 µM, cells stimulated with TPA for 15 min
[5] = target: Dual specificity protein phosphatase 6 (Homo sapiens) (UniProt Q16828); test: as above; details: HeLa MKP-3 transfected, phospho-Erk imaging KS statistic; at 10 µM; stronger effect = higher value; cells stimulated with TPA for 15 min
[6] = target: Voltage-gated potassium channel subunit beta-2 (Rattus norvegicus) (UniProt P62483); test: KvBeta enzyme negative modulators, primary screen, biochemical, NADPH fluorescence (AID 622;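 active = fluorescence slope higher than the sample average by over 3 SD, cut at about -0.22 in these data, passing the limit was not always enough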;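 note: slope of raw intensity against log time taken from 70 to 1610 s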); details: recombinant KvBeta, 4-cyanobenzaldehyde reduction, at 10 µM, stronger effect = higher value
[7] = target: Voltage-gated potassium channel subunit beta-2 (Rattus norvegicus) (UniProt P62483); test: KvBeta positive modulators, primary screen, biochemical, NADPH fluorescence (AID 623;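 active = NADPH fluorescence slope more negative than the mean of all samples by about 3 SD, 99.7% confidence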;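 note: fluorescence intensity change per second fitted from 20 to 320 s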); details: Recombinant KvBeta, NADPH fluorescence decrease slope, 10 min; at 10 µM; stronger effect = lower value
[8] = target: Alpha-2C adrenergic receptor (Homo sapiens) (UniProt P18825); test: modulators of alpha2C/GIRK thallium flux, primary screen, cell-based, HEK293 alpha2C/GIRK1/2 (AID 624;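 active = fluorescence slope after compound addition differing from the mean of all screened samples at 99.7% confidence, in either direction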;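 note: slope of fluorescence ratio to pre-addition baseline per second over 15 to 24 s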); details: thallium flux BTC fluorescence, at 10 µM, actives lie on both sides
[9] = inhibitors of Chlamydomonas gravitaxis, primary screen, whole organism, Chlamydomonas reinhardtii, WT vs cilia-less mutant, absorbance, 96-well (AID 463189); details: OD600 absorbance, 2 days, at 10 µM, stronger effect = higher value;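 note: 0% = wild type cc124 cells in DMSO and 100% = ciliumless bld1 mutant cells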
[10] = inhibitors of Sendai virus-induced IRF3 signaling, primary screen, TLR/RLR signaling modifier project, cell-based, Sendai virus stimulus, luciferase, 10K MLSCN set (AID 602276;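 active = inhibition at or above 50% at 10 µM; inactive = inhibition below 50%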;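 note: firefly luciferase from ISG56 promoter only with Renilla not read in this screen; 0% = Sendai virus plus DMSO and 100% = medium plus DMSO without virus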); details: HEK293 RL24 IRF3 luciferase reporter, at 10 µM, stronger effect = higher value
[11] = inhibitors of poly I:C-induced TLR3 signaling, primary screen, cell-based, poly I:C stimulus, luciferase, 10K MLSCN set (AID 602277;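 active = inhibition of the reporter signal at or above 50%; inactive = inhibition below 50%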); details: HEK293-TLR3 RL24 IRF3 luciferase reporter, at 10 µM, stronger effect = higher value
PubChem AID 1714 = details: HEK293-KCC2 + bumetanide/ouabain, thallium flux FluoZin2; at 10 µM; stronger effect = higher value
[12] = target: Solute carrier family 12 member 5 (Homo sapiens) (UniProt Q9H2X9); test: KCC2 modulators without ouabain present, confirmation, cell-based, HEK293 KCC2, thallium flux, FluoZin2, secondary assay 2 (AID 1715;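 active = thallium flux slope more than 3 SD above or below the plate's solvent-only control mean, mostly below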;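 note: raw slope with 0.1% DMSO as baseline and bumetanide as block control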); details: HEK293-KCC2, thallium flux FluoZin2 fluorescence; at 10 µM; actives lie on both sides; F/F0 rise rate, 10–20 s post-thallium
[13] = thallium flux modulation in parental HEK cells, confirmation, counter-screen for KCC2 modulator project, cell-based, counterscreen 1 (AID 1716;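 active = thallium flux rate significantly above the same plate's solvent-only control wells, beyond their mean plus 3 SD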); details: HEK293 parental cells, thallium flux FluoZin2, ouabain; at 10 µM; baseline-ratio fluorescence slope, 10–20 s after thallium
[14] = target: Solute carrier family 12 member 5 (Homo sapiens) (UniProt Q9H2X9); test: KCC2 inhibitors and activators, ouabain retest, confirmation, HEK-KCC2 cells (AID 1717;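 active = thallium flux slope beyond 3 SD from same-plate DMSO control mean in most replicates, usually higher, sometimes lower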;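 note: slope of initial-normalized fluorescence between seconds 10 and 20 after thallium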); details: HEK293-KCC2, thallium flux FluoZin2 fluorescence, at 10 µM, bidirectional: low = inhibitor, high = activator
[15] = target: Solute carrier family 12 member 5 (Homo sapiens) (UniProt Q9H2X9); test: KCC2 modulators in sodium-free buffer, confirmation, cell-based, HEK293 KCC2, thallium flux, secondary assay (AID 1713;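 active = thallium flux slope above the same plate's solvent-only control mean plus 3 SD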); details: FluoZin2 fluorescence, at 10 µM, stronger effect = higher value
[16] = native HEK Tl+ uptake effects, second counter-screen – HEK cells, counterscreen 2, counter-screen for KCC2 modulator project, confirmation (AID 1718;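 active = thallium flux slope above the same plate's solvent-control mean plus 3 SD in both duplicate wells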;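 note: run without ouabain in cells lacking the KCC2 cotransporter; slope of fluorescence scaled to its starting value between 10 and 20 s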); details: HEK293 parental, thallium flux FluoZin-2 fluorescence slope; at 10 µM
[17] = measured here: cell density z-score
[18] = measured here: nuclear c-Myc green intensity z-score
[19] = measured here: nuclear pErk red intensity z-score, stronger effect = higher value

Solute carrier family 12 member 5 (Homo sapiens), sequence (Q9H2X9 whole entry, looked up): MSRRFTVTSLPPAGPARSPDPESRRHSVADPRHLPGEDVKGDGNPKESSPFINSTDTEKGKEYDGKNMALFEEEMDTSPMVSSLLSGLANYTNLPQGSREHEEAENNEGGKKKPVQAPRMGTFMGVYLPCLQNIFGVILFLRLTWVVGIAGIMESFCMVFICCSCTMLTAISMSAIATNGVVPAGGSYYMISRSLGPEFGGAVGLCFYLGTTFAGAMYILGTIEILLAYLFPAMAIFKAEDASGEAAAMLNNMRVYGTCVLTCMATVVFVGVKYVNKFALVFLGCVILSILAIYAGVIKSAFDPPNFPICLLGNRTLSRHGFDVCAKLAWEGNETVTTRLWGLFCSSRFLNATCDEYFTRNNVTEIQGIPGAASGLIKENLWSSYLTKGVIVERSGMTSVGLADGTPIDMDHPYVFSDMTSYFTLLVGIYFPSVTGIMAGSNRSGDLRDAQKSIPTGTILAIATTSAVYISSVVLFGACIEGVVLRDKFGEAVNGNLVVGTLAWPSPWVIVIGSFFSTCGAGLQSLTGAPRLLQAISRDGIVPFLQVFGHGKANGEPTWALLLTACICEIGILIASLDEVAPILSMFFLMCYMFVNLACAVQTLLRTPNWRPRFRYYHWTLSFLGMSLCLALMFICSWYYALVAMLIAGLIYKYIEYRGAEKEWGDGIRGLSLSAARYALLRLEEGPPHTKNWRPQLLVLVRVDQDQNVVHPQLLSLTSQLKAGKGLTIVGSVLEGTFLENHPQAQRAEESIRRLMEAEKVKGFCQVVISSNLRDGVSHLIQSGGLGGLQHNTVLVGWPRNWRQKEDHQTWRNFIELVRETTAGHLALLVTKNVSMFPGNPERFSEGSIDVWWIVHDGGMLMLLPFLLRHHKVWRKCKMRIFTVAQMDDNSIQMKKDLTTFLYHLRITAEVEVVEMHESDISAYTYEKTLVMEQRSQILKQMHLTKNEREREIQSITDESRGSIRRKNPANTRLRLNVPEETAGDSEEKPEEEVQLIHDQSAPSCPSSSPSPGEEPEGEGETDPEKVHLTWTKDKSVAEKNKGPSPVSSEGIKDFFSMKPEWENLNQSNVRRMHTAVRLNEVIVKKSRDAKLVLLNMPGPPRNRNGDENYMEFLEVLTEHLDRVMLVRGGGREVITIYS
Voltage-gated potassium channel subunit beta-2 (Rattus norvegicus), sequence (P62483 whole entry, looked up): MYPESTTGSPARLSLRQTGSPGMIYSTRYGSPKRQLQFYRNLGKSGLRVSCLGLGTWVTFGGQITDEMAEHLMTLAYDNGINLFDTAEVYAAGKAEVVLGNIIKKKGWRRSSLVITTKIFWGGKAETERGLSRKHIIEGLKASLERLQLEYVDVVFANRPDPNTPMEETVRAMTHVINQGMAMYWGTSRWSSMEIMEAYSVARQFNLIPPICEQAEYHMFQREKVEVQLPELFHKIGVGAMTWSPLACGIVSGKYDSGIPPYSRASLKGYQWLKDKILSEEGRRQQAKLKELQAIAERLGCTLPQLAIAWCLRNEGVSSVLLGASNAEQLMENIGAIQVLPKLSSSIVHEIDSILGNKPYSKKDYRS
Dual specificity protein phosphatase 6 (Homo sapiens), sequence (Q16828 whole entry, looked up): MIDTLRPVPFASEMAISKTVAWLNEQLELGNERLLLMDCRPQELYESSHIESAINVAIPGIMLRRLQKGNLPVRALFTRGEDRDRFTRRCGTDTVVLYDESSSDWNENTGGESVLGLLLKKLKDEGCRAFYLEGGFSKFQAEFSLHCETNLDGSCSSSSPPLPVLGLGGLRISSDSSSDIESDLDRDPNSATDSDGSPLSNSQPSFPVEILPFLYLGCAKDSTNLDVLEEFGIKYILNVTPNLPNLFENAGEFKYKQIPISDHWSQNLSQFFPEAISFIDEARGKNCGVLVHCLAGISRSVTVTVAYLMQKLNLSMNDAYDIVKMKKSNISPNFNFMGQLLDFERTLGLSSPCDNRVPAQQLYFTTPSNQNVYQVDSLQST
Alpha-2C adrenergic receptor (Homo sapiens), sequence (P18825 whole entry, looked up): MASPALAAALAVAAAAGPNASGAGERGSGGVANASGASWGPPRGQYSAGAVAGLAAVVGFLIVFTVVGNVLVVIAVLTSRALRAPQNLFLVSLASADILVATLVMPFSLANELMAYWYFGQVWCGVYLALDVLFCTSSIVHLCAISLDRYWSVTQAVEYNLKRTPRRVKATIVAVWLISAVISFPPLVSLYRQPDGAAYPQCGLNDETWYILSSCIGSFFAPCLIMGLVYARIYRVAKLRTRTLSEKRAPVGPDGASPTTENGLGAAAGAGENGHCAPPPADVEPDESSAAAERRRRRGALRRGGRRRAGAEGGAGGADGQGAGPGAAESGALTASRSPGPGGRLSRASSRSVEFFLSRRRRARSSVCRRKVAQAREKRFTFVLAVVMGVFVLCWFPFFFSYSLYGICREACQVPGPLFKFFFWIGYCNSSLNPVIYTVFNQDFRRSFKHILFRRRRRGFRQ

CCN(CC)C(=O)c1ccc(O)c(OC)c1
cell count [1]: 502 | inhibition [1]: -11.1% (inactive) | inhibition of aggregation [2]: 8.7% (inactive) | nuclei count [2]: 92.4% | inhibition [3]: -54.9% (inactive) | nuclei count [3]: 125% | z-score [4, 17]: 0.597 | z-score [4, 18]: 0.258 | z-score [4, 19]: -0.513 | inhibition [5]: 8% (inactive) | fluorescence slope [6]: -0.5 (inactive) | NADPH fluorescence slope [7]: -7.4e-05 (inactive) | slope [8]: 0.00537 (inactive) | inhibition [9]: 4.81% (inactive) and 9.44% (inactive) | inhibition [10]: -6.3% (inactive) | inhibition [11]: 27.6% (inactive)

COc1ccc(C(=O)Cn2c(N3CCCCC3)nc3c2c(=O)n(C)c(=O)n3C)cc1OC
cell count [1]: 537 | inhibition [1]: 4.7% (inactive) | inhibition of aggregation [2]: 12.9% (inactive) | nuclei count [2]: 90.8% | inhibition [3]: -58.1% (inactive) | nuclei count [3]: 115% | z-score [4, 17]: -0.186 | z-score [4, 18]: 0.344 | z-score [4, 19]: 0.238 | inhibition [5]: 3.5% (inactive) | fluorescence slope [6]: -0.424 (inactive) | NADPH fluorescence slope [7]: -9.5e-05 (inactive) | slope [8]: 0.00577 (inactive) | inhibition [9]: 12.6% (inactive) | inhibition [10]: 14.5% (inactive) | inhibition [11]: 12.6% (inactive)

COc1cc(NS(=O)(=O)c2ccc(N)cc2)nc(OC)n1
cell count [1]: 482 | inhibition [1]: 1.1% (inactive) | inhibition of aggregation [2]: -12.6% (inactive) | nuclei count [2]: 82% | inhibition [3]: -59.5% (inactive) | nuclei count [3]: 96.6% | z-score [4, 17]: 0.641 | z-score [4, 18]: 0.795 | z-score [4, 19]: -0.759 | inhibition [5]: 5.79% (inactive) | fluorescence slope [6]: -0.439 (inactive) | NADPH fluorescence slope [7]: -7e-05 (inactive) | slope [8]: 0.00564 (inactive) | inhibition [9]: 20.1% (inactive) | inhibition [10]: 24.9% (inactive) | inhibition [11]: 51.9% (active)

Cc1[nH]n(-c2ccccc2)c(=O)c1N=Nc1ccccc1C(=O)N1CCCCC1
normalized thallium flux (PubChem AID 1714): 0.0338 (active) | normalized thallium flux [12]: 0.03 (inactive) | thallium flux rate (normalised fluorescence) [13]: 0.0142 (active) | raw Tl+ flux slope (below DMSO = inhibition, above = activation) [14]: 0.0253 (active)

N#Cc1ccc(C(=O)Nc2nc(-c3cccs3)c(C(=O)C(F)(F)F)s2)cc1
normalised thallium flux (F/F0 slope) [15]: 0.00795 (inactive) | normalized thallium flux [12]: 0.033 (inactive) | thallium flux rate (normalised fluorescence) [13]: 0.00821 (inactive) | raw Tl+ flux slope (below DMSO = inhibition, above = activation) [14]: 0.0191 (inactive)

COc1ccc(Cl)cc1S(=O)(=O)Nc1cccc(C(=O)O)c1
normalised thallium flux (F/F0 slope) [15]: 0.00707 (inactive) | normalized thallium flux [12]: 0.0299 (inactive) | thallium flux slope [16]: 0.0107 (inactive)

CC(C)CNC(=S)NC(=O)c1ccc(Cl)cc1
normalized thallium flux (PubChem AID 1714): 0.0714 (active) | normalized thallium flux [12]: 0.0638 (active) | thallium flux rate (normalised fluorescence) [13]: 0.0685 (active) | raw Tl+ flux slope (below DMSO = inhibition, above = activation) [14]: 0.0663 (active) | thallium flux slope [16]: 0.0594 (active)

Cc1cc(=O)oc2c(CN3CCN(C)CC3)c(O)c(Cl)cc12
cell count [1]: 494 | inhibition [1]: -13.9% (inactive) | inhibition of aggregation [2]: 0.1% (inactive) | nuclei count [2]: 101% | inhibition [3]: -17.2% (inactive) | nuclei count [3]: 105% | z-score [4, 17]: -0.81 | z-score [4, 18]: -0.0591 | z-score [4, 19]: -0.654 | inhibition [5]: 1.48% (inactive) | fluorescence slope [6]: -0.0297 (active) | NADPH fluorescence slope [7]: 2e-05 (inactive) | slope [8]: 0.00763 (inactive) | inhibition [9]: -9.73% (inactive) | inhibition [10]: 14.9% (inactive) | inhibition [11]: 17.6% (inactive)

COC(=O)CC1SC(=O)NC1=O (configuration not stated)
cell count [1]: 552 | inhibition [1]: -6.8% (inactive) | inhibition of aggregation [2]: 26.4% (inactive) | nuclei count [2]: 110% | inhibition [3]: -98.9% (inactive) | nuclei count [3]: 124% | z-score [4, 17]: -1.23 | z-score [4, 18]: -0.523 | z-score [4, 19]: 0.399 | inhibition [5]: 5.26% (inactive) | fluorescence slope [6]: -0.414 (inactive) | NADPH fluorescence slope [7]: -0.000171 (inactive) | slope [8]: 0.00686 (inactive) | inhibition [9]: 6.27% (inactive) | inhibition [10]: 1.46% (inactive) | inhibition [11]: 8.22% (inactive)

O=C(CCCN1C(=O)c2ccccc2C1=O)N1CCC(c2ccccc2)C1 (configuration not stated)
cell count [1]: 452 | inhibition [1]: -8.4% (inactive) | inhibition of aggregation [2]: -32.2% (inactive) | nuclei count [2]: 61.9% | inhibition [3]: -109% (inactive) | nuclei count [3]: 123% | z-score [4, 17]: 1.18 | z-score [4, 18]: -1.65 | z-score [4, 19]: 0.457 | inhibition [5]: -3.5% (inactive) | fluorescence slope [6]: -0.453 (inactive) | NADPH fluorescence slope [7]: -7.2e-05 (inactive) | slope [8]: 0.00674 (inactive) | inhibition [9]: 10.2% (inactive) | inhibition [10]: 10.8% (inactive) | inhibition [11]: -11.3% (inactive)

CC[C@@H](C)[C@@H](C(=O)N1CCN(C(=O)OC(C)(C)C)CC1)n1cc(CCC(=O)O)nn1
normalised thallium flux (F/F0 slope) [15]: 0.0104 (inactive) | normalized thallium flux [12]: 0.0349 (inactive) | thallium flux rate (normalised fluorescence) [13]: 0.00923 (active) | raw Tl+ flux slope (below DMSO = inhibition, above = activation) [14]: 0.0234 (inactive) | thallium flux slope [16]: 0.0111 (inactive)

O=C(O)CS/C(=C\c1ccc(F)cc1)c1nc2ccccc2s1
normalised thallium flux (F/F0 slope) [15]: 0.0153 (inactive) | thallium flux rate (normalised fluorescence) [13]: 0.00592 (active) | raw Tl+ flux slope (below DMSO = inhibition, above = activation) [14]: 0.011 (active)

NC(N)=NC(=O)c1nc(Cl)c(N)nc1N
cell count [1]: 517 | inhibition [1]: -4.2% (inactive) | inhibition of aggregation [2]: -1.5% (inactive) | nuclei count [2]: 103% | inhibition [3]: -76.7% (inactive) | nuclei count [3]: 114% | z-score [4, 17]: 2.22 | z-score [4, 18]: -1.45 | z-score [4, 19]: -1.51 | inhibition [5]: 30.1% (inactive) | fluorescence slope [6]: -0.443 (inactive) | NADPH fluorescence slope [7]: -7.2e-05 (inactive) | slope [8]: 0.00564 (inactive) | inhibition [9]: 4.19% (inactive) and 21.2% (inactive) | inhibition [10]: 15.9% (inactive) | inhibition [11]: 42% (inactive)

CCc1cc(=O)oc2c(CN3CCN(C)CC3)c(O)c(Cl)cc12
cell count [1]: 430 | inhibition [1]: 3.2% (inactive) | inhibition of aggregation [2]: 27.8% (inactive) | nuclei count [2]: 85.9% | inhibition [3]: -40.7% (inactive) | nuclei count [3]: 101% | z-score [4, 17]: 1.84 | z-score [4, 18]: 0.822 | z-score [4, 19]: -1.78 | inhibition [5]: 26.3% (inactive) | fluorescence slope [6]: -0.266 (inactive) | NADPH fluorescence slope [7]: -4.4e-05 (inactive) | slope [8]: 0.00532 (inactive) | inhibition [9]: 13.3% (inactive) | inhibition [10]: 16.8% (inactive) | inhibition [11]: 22.6% (inactive)
